Test results reported in publication PMC8384837, “Expanding the binding specificity for RNA recognition by a PUF domain”.

Biological target: PUM1 PUF domain R5-RGK (Homo sapiens, UniProt Q14671 828-1176, C1007R;R1008G;Q1011K)
Assay: yeast three-hybrid, YBZ-1, SC-Leu-His + 0.5 mM 3-AT, 4 days
Settings: tags: N-Gal4 AD-HA kept; label: inside an RPR1-promoter hybrid RNA with tandem MS2 sites; ssRNA
In short: (§1)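 A centromeric plasmid in strain YBZ-1 co-expressed Pumilio-1 PUF domain libraries, randomized at the three base-contacting residues of each repeat, with matching RNA elements; the strain carries a LexA–MS2 coat fusion and a HIS3 reporter. After four days on SC-Leu (input) or SC-Leu-His + 0.5 mM 3-AT (selection), the repeat regions were PCR-amplified and Illumina-sequenced. The interaction score is the log change in variant frequency from input to selection, using log2 and a pseudocount of 1 where absent.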

Chain of PUM1 PUF domain R5-RGK (Q14671 828-1176 C1007R/R1008G/Q1011K): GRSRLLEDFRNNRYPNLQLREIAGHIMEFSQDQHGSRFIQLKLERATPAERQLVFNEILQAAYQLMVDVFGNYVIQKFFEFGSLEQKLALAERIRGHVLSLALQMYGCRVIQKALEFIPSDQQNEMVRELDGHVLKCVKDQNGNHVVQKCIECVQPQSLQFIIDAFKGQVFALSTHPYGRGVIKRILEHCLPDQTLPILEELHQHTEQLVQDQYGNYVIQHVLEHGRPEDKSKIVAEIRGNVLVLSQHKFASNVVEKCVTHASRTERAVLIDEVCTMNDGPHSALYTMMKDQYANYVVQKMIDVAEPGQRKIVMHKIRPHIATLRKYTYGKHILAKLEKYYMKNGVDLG

Row | Sequence | binding signal
1 | GGCUAGAACUAGUGGAUCCCCCGGCGCCCGGCGGCUCGAGCCCGGGUAAGUGUUAAUAGUCUGCAUGCCGCCGGGCGCCAUGCCUGCAGGUCGACUCUAGAAAACAUG | 3.44 log2 enrichment (interaction score)
2 | GGCUAGAACUAGUGGAUCCCCCGGCGCCCGGCGGCUCGAGCCCGGGUAAGUGUGAAUAGUCUGCAUGCCGCCGGGCGCCAUGCCUGCAGGUCGACUCUAGAAAACAUG | 1.16 log2 enrichment (interaction score)
3 | GGCUAGAACUAGUGGAUCCCCCGGCGCCCGGCGGCUCGAGCCCGGGUAAGUGUCAAUAGUCUGCAUGCCGCCGGGCGCCAUGCCUGCAGGUCGACUCUAGAAAACAUG | 2.71 log2 enrichment (interaction score)

Biological target: PUM1 PUF domain R4-DHS (Homo sapiens, UniProt Q14671 828-1176, N971D;Q975S)
Assay: as above
Settings: tags: N-Gal4 AD-HA kept; label: inside an RPR1-promoter hybrid RNA with tandem MS2 sites; ssRNA
In short: as §1

Chain of PUM1 PUF domain R4-DHS (Q14671 828-1176 N971D/Q975S): as the sequence (Q14671 828-1176 C1007R/R1008G/Q1011K) above, with N144D, Q148S, R180C, G181R, K184Q counted along it

Row | Sequence | binding signal
4 | GGCUAGAACUAGUGGAUCCCCCGGCGCCCGGCGGCUCGAGCCCGGGUAAGUGUACAUAGUCUGCAUGCCGCCGGGCGCCAUGCCUGCAGGUCGACUCUAGAAAACAUG | 3.02 log2 enrichment (interaction score)
5 | GGCUAGAACUAGUGGAUCCCCCGGCGCCCGGCGGCUCGAGCCCGGGUAAGUGUAAAUAGUCUGCAUGCCGCCGGGCGCCAUGCCUGCAGGUCGACUCUAGAAAACAUG | 4.49 log2 enrichment (interaction score)
6 | GGCUAGAACUAGUGGAUCCCCCGGCGCCCGGCGGCUCGAGCCCGGGUAAGUGUAUAUAGUCUGCAUGCCGCCGGGCGCCAUGCCUGCAGGUCGACUCUAGAAAACAUG | 5.89 log2 enrichment (interaction score)
